Measured values as given in the supplement of paper PMC10849652.
The full data set covers some 8,800 targets. This sample favours those with a hit. About 0.5% of all pairs of compound and target were hits.

Tests used:
Assay in all cases: log2 fold change, soluble protein after heating vs DMSO (PISA); higher = thermal stabilisation; K562 lysate, 10 uM; active = over 0.2 and 3.5 SD of the protein, either way, in both replicates (recomputed)
[1] = compound: C1=CC=C(C=C1)[C@H](COC2=CC3=C(C=C2)NC(=O)N3)NC(=O)C4=CC=CN(C4=O)CC5=CC(=C(C=C5)F)F
Method in brief: (§1)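 Dounce homogenisation of K562 pellets in PBS pH 7.4 with 1 mM MgCl2 produced a crude extract, used at 1 mg/mL protein. Exposure to 10 μM compound lasted 30 min, and aliquots were then heated for 3 min across 48°C-58°C, pooled and brought to 0.5% NP-40 at 4°C. The supernatant after 21,000xg for 90 min was quantified by TMTpro 16plex LC-MS/MS with channel sums equalised. Duplicate values are given as log-two fold change in thermal stability relative to solvent controls.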

[2] = compound: CC1=C(SC2=C1C(=N[C@H](C3=NN=C(N32)C)CC(=O)N)C4=CC=C(C=C4)Cl)C
Method in brief: as §1

[3] = compound: CC1=C2C(=CC=C1)N=C(N(C2=O)C3=CC=CC=C3C)CN4C=NC5=C(N=CN=C54)N
Method in brief: as §1

[4] = compound: Cc1sc2c(c1C)C(c1ccc(Cl)cc1)=N[C@@H](CC(=O)OC(C)(C)C)c1nnc(C)n1-2
Method in brief: as §1

[5] = compound: c1ccc([C@@H]2C[C@H]2NC2CCNCC2)cc1
Method in brief: as §1

Measured: log2 fold change

ORC5 (UniProt O43913)
inactive: [1] -0.037 | [2] -0.022 | [3] 0.029 | [4] 0.003 | [5] 0.021

NUP93 (UniProt Q8N1F7)
inactive: [1] -0.054 | [2] -0.017 | [3] -0.006 | [4] 0.007 | [5] 0.031

NDC1 (UniProt Q9BTX1)
Sequence of UniProt Q9BTX1 (Q9BTX1 whole entry, looked up): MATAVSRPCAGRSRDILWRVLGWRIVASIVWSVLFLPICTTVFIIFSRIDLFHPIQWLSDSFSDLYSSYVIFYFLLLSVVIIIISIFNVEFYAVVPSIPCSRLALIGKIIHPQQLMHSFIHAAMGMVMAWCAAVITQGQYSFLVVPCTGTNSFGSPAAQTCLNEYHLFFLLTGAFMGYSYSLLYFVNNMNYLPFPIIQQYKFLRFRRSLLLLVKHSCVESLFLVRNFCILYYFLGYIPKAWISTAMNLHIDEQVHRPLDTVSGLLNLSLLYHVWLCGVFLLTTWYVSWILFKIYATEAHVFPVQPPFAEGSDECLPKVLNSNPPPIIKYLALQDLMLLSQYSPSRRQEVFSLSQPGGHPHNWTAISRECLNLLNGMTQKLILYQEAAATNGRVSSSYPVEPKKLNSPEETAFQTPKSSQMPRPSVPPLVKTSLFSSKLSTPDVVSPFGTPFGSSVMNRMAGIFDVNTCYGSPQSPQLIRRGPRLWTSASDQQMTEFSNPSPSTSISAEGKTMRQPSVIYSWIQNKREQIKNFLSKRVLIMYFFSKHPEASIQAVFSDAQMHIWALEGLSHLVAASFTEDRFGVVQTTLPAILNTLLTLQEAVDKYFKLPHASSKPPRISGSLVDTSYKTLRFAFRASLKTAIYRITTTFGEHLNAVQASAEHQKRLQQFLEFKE
inactive: [1] 0.001 | [2] -0.055 | [3] 0.003 | [4] 0.02 | [5] -0.172

NARF (UniProt Q9UHQ1)
Sequence of UniProt Q9UHQ1 (Q9UHQ1 whole entry, looked up): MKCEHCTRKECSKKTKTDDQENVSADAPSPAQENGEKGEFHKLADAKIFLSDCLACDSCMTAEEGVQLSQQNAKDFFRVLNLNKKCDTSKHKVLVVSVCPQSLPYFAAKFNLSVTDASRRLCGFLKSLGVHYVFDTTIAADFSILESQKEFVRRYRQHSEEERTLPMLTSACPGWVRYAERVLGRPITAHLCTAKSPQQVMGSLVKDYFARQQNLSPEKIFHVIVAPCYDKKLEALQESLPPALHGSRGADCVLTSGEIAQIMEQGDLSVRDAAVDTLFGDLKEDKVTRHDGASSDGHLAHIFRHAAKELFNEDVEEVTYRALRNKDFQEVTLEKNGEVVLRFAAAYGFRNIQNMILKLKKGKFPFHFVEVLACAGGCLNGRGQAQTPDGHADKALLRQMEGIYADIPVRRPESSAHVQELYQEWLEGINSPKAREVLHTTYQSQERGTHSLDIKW
inactive: [1] -0.023 | [2] -0.005 | [3] 0.017 | [4] -0.019 | [5] 0

OPA1 isoform 2 (UniProt O60313)
inactive: [1] -0.048 | [2] 0.021 | [3] 0.038 | [4] 0.005 | [5] 0.084

NUP160 (UniProt Q12769)
inactive: [1] -0.021 | [2] -0.027 | [3] 0.012 | [4] -0.04 | [5] 0.01

NUP210 (UniProt Q8TEM1)
Sequence of UniProt Q8TEM1 (Q8TEM1 whole entry, looked up): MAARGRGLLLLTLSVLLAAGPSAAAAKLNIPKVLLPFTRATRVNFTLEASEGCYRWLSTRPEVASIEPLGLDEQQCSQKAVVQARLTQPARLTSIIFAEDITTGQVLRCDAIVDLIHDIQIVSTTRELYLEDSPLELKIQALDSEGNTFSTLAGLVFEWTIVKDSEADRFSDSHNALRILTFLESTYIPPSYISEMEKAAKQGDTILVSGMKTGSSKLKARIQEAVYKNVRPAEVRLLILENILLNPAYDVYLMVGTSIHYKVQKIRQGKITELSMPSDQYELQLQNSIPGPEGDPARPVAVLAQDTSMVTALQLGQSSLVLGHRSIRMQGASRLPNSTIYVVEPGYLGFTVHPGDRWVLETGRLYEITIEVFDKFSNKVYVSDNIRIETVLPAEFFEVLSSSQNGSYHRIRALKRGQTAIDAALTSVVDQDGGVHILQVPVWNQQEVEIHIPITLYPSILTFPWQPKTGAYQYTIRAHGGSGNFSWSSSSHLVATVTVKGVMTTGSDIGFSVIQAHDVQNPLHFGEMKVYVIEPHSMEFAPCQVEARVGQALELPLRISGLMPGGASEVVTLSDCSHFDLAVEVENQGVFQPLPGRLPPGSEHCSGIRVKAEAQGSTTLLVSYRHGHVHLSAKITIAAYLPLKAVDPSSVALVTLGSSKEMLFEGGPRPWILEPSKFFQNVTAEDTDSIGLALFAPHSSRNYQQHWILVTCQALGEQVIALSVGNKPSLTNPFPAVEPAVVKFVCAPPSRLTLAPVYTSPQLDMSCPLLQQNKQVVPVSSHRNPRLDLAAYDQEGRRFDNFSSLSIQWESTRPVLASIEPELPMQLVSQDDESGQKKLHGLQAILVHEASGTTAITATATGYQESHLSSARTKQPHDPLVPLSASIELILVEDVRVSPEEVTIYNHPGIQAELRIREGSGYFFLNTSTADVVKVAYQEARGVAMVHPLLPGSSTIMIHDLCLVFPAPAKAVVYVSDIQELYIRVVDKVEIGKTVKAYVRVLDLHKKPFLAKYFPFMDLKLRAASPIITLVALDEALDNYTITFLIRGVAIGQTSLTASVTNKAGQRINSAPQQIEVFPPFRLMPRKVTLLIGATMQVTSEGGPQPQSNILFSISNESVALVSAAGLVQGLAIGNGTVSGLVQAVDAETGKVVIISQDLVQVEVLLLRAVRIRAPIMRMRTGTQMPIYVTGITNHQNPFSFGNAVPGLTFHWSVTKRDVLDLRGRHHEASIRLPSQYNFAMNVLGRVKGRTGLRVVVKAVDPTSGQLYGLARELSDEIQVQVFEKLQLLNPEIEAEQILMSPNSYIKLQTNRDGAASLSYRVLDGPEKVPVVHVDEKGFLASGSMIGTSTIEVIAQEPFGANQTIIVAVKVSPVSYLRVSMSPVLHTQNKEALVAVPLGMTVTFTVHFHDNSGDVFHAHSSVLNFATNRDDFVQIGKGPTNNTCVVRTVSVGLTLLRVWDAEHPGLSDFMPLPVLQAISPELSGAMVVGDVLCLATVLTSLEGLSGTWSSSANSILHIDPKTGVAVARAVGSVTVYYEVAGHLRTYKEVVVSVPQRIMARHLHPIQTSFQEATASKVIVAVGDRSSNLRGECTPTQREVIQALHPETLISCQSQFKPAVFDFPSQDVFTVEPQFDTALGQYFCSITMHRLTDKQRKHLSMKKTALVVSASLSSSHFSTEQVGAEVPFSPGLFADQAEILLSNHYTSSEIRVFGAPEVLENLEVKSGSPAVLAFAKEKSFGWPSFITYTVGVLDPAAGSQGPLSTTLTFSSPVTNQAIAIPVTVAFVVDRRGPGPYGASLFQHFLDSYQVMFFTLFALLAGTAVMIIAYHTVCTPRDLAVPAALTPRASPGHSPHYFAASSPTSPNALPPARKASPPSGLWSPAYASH
inactive: [1] -0.101 | [2] 0.07 | [3] 0.016 | [4] 0.04 | [5] 0.028

NUMB isoform 2 (UniProt P49757)
inactive: [4] -0.207

NUDT6 (UniProt P53370)
inactive: [3] -0.222 | [4] 0.009

OTUD7B (UniProt Q6GQQ9)
inactive: [1] -0.004 | [2] 0 | [3] -0.001 | [4] -0.02 | [5] 0.035

MT-ATP8 (UniProt P03928)
Sequence of UniProt P03928 (P03928 whole entry, looked up): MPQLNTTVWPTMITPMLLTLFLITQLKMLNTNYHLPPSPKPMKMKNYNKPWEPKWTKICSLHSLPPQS
inactive: [1] -0.057 | [2] 0.052 | [3] 0.082 | [5] 0.104

OSBPL1A (UniProt Q9BXW6)
inactive: [1] -0.089 | [2] 0.007 | [4] -0.144 | [5] -0.084

PAGE4 (UniProt O60829)
inactive: [1] 0.024 | [2] -0.11 | [4] -0.143 | [5] 0.118

NRIP1 (UniProt P48552)
inactive: [1] 0.058 | [2] 0.112 | [4] -0.071 | [5] -0.069

MYOM1 (UniProt P52179)
inactive: [1] -0.012 | [2] 0.088 | [3] -0.111 | [4] -0.135 | [5] -0.079

MXRA7 (UniProt P84157)
Sequence of UniProt P84157 (P84157 whole entry, looked up): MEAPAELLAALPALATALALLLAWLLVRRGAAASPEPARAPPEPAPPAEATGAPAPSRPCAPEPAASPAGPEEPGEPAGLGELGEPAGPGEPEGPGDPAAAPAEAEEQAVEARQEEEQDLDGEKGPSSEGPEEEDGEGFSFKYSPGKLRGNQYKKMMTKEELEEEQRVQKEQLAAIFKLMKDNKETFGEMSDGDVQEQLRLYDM
inactive: [3] -0.05 | [4] -0.106 | [5] -0.062

PARD3B (UniProt Q8TEW8)
inactive: [4] 0.138 | [5] -0.085

NUDT4 isoform 2 (UniProt Q9NZJ9)
inactive: [1] 0.009 | [2] -0.011 | [3] 0.01 | [4] 0.067 | [5] -0.026

NSUN7 (UniProt Q8NE18)
inactive: [1] -0.144 | [2] -0.046 | [3] 0.06 | [5] -0.081

NIT2 (UniProt Q9NQR4)
Sequence of UniProt Q9NQR4 (Q9NQR4 whole entry, looked up): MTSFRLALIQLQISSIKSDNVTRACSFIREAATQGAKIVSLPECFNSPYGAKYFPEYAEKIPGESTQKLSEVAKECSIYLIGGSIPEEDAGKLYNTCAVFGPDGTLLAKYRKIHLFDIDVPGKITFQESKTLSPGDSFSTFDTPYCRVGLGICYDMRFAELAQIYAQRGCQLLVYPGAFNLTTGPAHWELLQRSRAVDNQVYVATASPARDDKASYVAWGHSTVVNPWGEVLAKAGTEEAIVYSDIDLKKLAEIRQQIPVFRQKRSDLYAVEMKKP
inactive: [1] -0.033 | [2] 0.017 | [3] 0.027 | [4] -0.007 | [5] 0.058

NNMT (UniProt P40261)
inactive: [1] 0.003 | [2] 0.05 | [3] 0.027 | [4] -0.011 | [5] -0.027

P2RY1 (UniProt P47900)
inactive: [1] -0.153 | [2] 0.163 | [4] -0.047 | [5] -0.022

PAGE2B (UniProt Q5JRK9)
Sequence of UniProt Q5JRK9 (Q5JRK9 whole entry, looked up): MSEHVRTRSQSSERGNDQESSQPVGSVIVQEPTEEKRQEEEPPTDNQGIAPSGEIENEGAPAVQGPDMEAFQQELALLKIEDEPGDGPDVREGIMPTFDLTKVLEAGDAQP
inactive: [3] -0.031 | [4] -0.072 | [5] 0.182

PARD3 (UniProt Q8TEW0)
Sequence of UniProt Q8TEW0 (Q8TEW0 whole entry, looked up): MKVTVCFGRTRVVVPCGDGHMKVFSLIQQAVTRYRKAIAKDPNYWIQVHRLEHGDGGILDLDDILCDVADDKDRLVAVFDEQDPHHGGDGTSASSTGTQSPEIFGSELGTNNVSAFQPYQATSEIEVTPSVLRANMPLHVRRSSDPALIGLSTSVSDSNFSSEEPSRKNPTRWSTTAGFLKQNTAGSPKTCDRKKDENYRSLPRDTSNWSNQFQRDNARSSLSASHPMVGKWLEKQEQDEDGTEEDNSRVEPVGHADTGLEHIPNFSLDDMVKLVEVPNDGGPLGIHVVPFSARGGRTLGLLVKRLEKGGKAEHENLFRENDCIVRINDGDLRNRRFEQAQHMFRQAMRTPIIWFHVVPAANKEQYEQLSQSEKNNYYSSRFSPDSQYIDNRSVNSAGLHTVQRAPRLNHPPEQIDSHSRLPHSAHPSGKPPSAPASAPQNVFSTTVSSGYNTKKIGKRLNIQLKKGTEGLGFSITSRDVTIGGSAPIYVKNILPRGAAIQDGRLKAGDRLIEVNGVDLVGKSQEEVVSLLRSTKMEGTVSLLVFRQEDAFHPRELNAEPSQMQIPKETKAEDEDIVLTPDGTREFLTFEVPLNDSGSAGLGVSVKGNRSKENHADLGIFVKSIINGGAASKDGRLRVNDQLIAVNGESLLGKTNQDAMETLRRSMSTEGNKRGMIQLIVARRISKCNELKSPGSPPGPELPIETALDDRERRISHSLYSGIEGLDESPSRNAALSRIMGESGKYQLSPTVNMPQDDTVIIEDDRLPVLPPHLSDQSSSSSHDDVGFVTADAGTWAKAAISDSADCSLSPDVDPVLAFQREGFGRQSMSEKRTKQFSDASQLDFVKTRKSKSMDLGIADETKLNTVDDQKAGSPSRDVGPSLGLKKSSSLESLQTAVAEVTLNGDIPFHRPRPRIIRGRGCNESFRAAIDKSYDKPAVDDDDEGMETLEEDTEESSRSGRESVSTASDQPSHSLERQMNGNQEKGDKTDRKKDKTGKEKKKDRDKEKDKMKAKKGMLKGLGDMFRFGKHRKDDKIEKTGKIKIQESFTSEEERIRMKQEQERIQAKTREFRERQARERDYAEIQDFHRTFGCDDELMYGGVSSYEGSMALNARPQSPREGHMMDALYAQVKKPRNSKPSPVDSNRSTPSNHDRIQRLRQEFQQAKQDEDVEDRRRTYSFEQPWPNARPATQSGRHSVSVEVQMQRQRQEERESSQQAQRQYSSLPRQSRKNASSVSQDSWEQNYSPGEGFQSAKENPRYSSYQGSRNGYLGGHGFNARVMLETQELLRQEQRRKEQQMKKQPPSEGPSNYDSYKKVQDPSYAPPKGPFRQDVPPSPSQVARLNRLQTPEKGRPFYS
inactive: [1] 0.078 | [2] 0.063 | [3] -0.028 | [4] 0.09 | [5] -0.024

MYO9A isoform 4 (UniProt B2RTY4)
inactive: [1] -0.124 | [2] -0.047 | [3] 0.094 | [4] -0.027 | [5] -0.02

NCAPG2 (UniProt Q86XI2)
inactive: [1] -0.074 | [2] -0.04 | [3] 0.019 | [4] 0.025 | [5] 0.001

PAFAH1B3 (UniProt Q15102)
inactive: [1] 0 | [2] 0.042 | [3] 0.045 | [4] 0.047 | [5] 0.014
